# Where “and” joins values, the source holds several entries; their conditions need not be identical. Equal entries are not always repeated. Calls of active or inactive are those of the source. Cut-off read from the data, not from the text of the source, unless noted: active = inhibition above about 80%; inactive = the rest.
# Experiments:
# [1] = LFS_MB_P medulloblastoma growth inhibition, cell-based, chromothripsis tumors, cisplatin or BGB combos (AID 1671449); conditions: LFS_MB_P medulloblastoma cells;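 note: cells exposed for 96 hours; 0% = vehicle DMSO and 100% = killing by high DMSO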
# [2] = HDN33 neuroblastoma growth inhibition, cell-based, chromothripsis tumors, cisplatin or BGB combos (AID 1671450); conditions: HDN33 neuroblastoma cells, stronger effect = higher value;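 note: cells exposed to compound for four days; 0% = vehicle DMSO and 100% = cell killing by high DMSO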
# [3] = ICB984 medulloblastoma cell growth inhibition, synergistic combos for chromothripsis tumors, cisplatin or BGB combos (AID 1671451; call rule not given here;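 note: cells exposed for 96 hours before readout; 0% = vehicle DMSO and 100% = killing by high DMSO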); conditions: ICB984 medulloblastoma cells, drug combinations, stronger effect = higher value
# [4] = HTB85 osteosarcoma cell growth inhibition, synergistic combos for chromothripsis tumors, BGB or cisplatin IC20 combos (AID 1671453); conditions: HTB85 osteosarcoma cells, drug combinations, stronger effect = higher value;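 note: cells exposed for 96 hours before readout; 0% = vehicle DMSO and 100% = high DMSO killing control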
# [5] = MDA-MB-436 breast carcinoma cell growth inhibition, synergistic combos for chromothripsis tumors, BGB or cisplatin combos (AID 1671458; call rule not given here;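 note: cells exposed for 96 hours; 0% = vehicle DMSO and 100% = killing by high DMSO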); conditions: MDA-MB-436 breast carcinoma growth inhibition, drug combinations, stronger effect = higher value
# [6] = growth inhibition of BT084 medulloblastoma cells, cell-based, ICGC_MB145, cisplatin and BGB IC40 combos (AID 1671461); conditions: drug combinations, stronger effect = higher value;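 note: cells exposed to drugs for 96 hours; 0% = vehicle DMSO and 100% = high DMSO full killing control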
# [7] = growth inhibition of RCMB18 medulloblastoma cells, cell-based, cisplatin and BGB IC40 combos (AID 1671462); conditions: stronger effect = higher value;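 note: cells exposed to compound for four days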
# [8] = growth inhibition of CRL1545 osteosarcoma cells, cell-based, cisplatin and BGB IC20 combos (AID 1671464); conditions: stronger effect = higher value;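 note: cells exposed to compound for 96 hours before readout; 0% = vehicle DMSO and 100% = high DMSO killing control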
# [9] = measured here: with BGB IC20 combination, at 0.5 µM
# [10] = measured here: with cisplatin IC20 combination, at 0.5 µM
smiles,measurement,setting,value
CC1(C)CCC2=C(O1)c1ccccc1C(=O)C2=O,inhibition,"[1]; at 0.5 µM, stronger effect = higher value",-7.4% (inactive) and 16.4% (inactive)
same,inhibition,"[1]; measured here: combination with BGB IC20, at 0.005 µM",-31.4% and 0.116%
same,inhibition,"[1]; measured here: combination with BGB IC40, at 0.005 µM",-87% and -10.2%
same,inhibition,"[1]; measured here: combination with BGB IC40, at 0.05 µM",-28.3% and -0.424%
same,inhibition,"[1]; measured here: combination with cisplatin, at 0.5 µM, stronger effect = higher value",51.9% and 10.9%
same,inhibition,"[1]; measured here: combination with cisplatin, at 5 µM, stronger effect = higher value",111% and 116%
same,inhibition,"[2]; BGB combo, at 5 µM",99.6% and 99%
same,inhibition,[2]; at 0.5 µM,-4.92% (inactive) and -3.55% (inactive)
same,inhibition,"[2]; cisplatin combo, at 5 µM",99% and 99.1%
same,inhibition,[2]; [9],-10.6% and -8.55%
same,inhibition,[2]; [10],4.95% and -8.23%
same,inhibition,"[2]; single agent, at 5 µM",99.5% and 99.2%
same,inhibition,"[3]; BGB IC20 combo, at 0.005 µM",-11% and 11%
same,inhibition,"[3]; BGB IC40 combo, at 0.005 µM",-16.5% and -32.8%
same,inhibition,"[3]; BGB IC40 combo, at 0.05 µM",91.3% and 98.3%
same,inhibition,[3]; at 0.5 µM,-22.3% (inactive) and -31.1% (inactive)
same,inhibition,"[3]; cisplatin combo, at 0.05 µM",91.3% and 98.3%
same,inhibition,"[3]; cisplatin combo, at 0.5 µM",-20.6% and -42.9%
same,inhibition,"[3]; cisplatin combo, at 5 µM",-38.6% and -41.8%
same,inhibition,"[3]; measured here: 5 uM single agent, at 5 µM",2.52% and -3.56%
same,inhibition,[4]; at 0.5 µM,-5.23% (inactive) and 6.87% (inactive)
same,inhibition,"[4]; measured here: with BGB IC20, at 0.5 µM",23.7% and 5.32%
same,inhibition,"[4]; measured here: with BGB IC20, at 5 µM",76.7% and 64.8%
same,inhibition,"[4]; measured here: with cisplatin IC20, at 0.5 µM",-20.9% and 1.14%
same,inhibition,"[4]; measured here: with cisplatin IC20, at 5 µM",61.5% and 60.9%
same,inhibition,"[4]; single agent, at 5 µM",70.5% and 62.3%
same,inhibition,[5]; at 0.5 µM,-2.8% (inactive) and -3.21% (inactive)
same,inhibition,"[5]; measured here: BGB combination, at 0.5 µM",3.02% and -1.78%
same,inhibition,"[5]; measured here: BGB combination, at 5 µM",81.9% and 78.2%
same,inhibition,"[5]; measured here: cisplatin combination, at 0.5 µM",-22.4% and -3.57%
same,inhibition,"[5]; measured here: cisplatin combination, at 5 µM",86.7% and 87.2%
same,inhibition,[6]; at 0.5 µM,-12.5% (inactive) and -0.136% (inactive)
same,inhibition,"[6]; cisplatin combination, at 0.5 µM",-14.9% and 2.47%
same,inhibition,"[6]; cisplatin combination, at 5 µM",78.1% and 100%
same,inhibition,"[6]; measured here: BGB IC40 combination 0.05 uM, at 0.05 µM",-20.9% and -18.5%
same,inhibition,"[6]; single agent, at 5 µM",99.5% and 99.6%
same,inhibition,[7]; at 0.5 µM,-1.45% (inactive) and 6.25% (inactive)
same,inhibition,"[7]; cisplatin combo, at 5 µM",101%
same,inhibition,"[7]; measured here: BGB IC40 combination, at 0.05 µM",-6.29% and -29%
same,inhibition,"[7]; measured here: combination with cisplatin, at 0.5 µM",-0.361% and 36.6%
same,inhibition,"[7]; single agent, at 5 µM",98.1% and 99.3%
same,inhibition,[8]; at 0.5 µM,36.2% (inactive) and 22.6% (inactive)
same,inhibition,[8]; [9],33.7% and 14.6%
same,inhibition,[8]; [10],36.4% and 26.5%
same,inhibition,"[8]; single agent, at 0.05 µM",-59.2% and -23.1%
same,inhibition,"[8]; single agent, at 5 µM",98.9% and 98.3%

# Source: PubChem BioAssay
